Laboratory results from PubChem BioAssay (Tox21).
Where “and” joins values, the source holds several entries; their conditions need not be identical. Equal entries are not always repeated. Records with an inconclusive call do not appear. A call without a number means that no potency is given here. Where a structure was tested more than once in an assay, its records may differ in their call. Calls of active or inactive are those of the source. Unless noted, the call rests on the fitted dose curve; in most records, active means well fitted curve in the direction sought with a large enough effect in the repeat runs; inconclusive means weak or mixed curves; inactive means no such curve, though single readings can be large; an effect the other way counts as inactive or inconclusive.

Assays:
[1] = qHTS RealTime-Glo MT Cell Viability Assay in HEK293 cells - 0 hour (AID 1224880); conditions: RealTime-Glo luminescence; series mostly up to 76.8 µM; further: top concentration of the series differs between compounds; nearly all actives have a fitted effect of over 45% in size
Outline: (§1)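 Cells were seeded together with NanoLuc luciferase and a prosubstrate that viable cells reduce to a luciferase substrate. After a 5 h incubation at 37 C/5% CO2, compounds were added and luminescence was measured repeatedly during 40 h of treatment.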

[2] = A CellTox Green Cytotoxicity Assay to monitor cytotoxicity in HEK293 cells - 32 hour (AID 1224881); conditions: CellTox Green fluorescence; series mostly up to 76.8 µM; further: nearly all actives have a fitted effect of over 40% in size
Outline: (§2)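 Nonlytic real-time cytotoxicity: HEK293 + CellTox Green reagent plated, 5 h preincubation, pintool compound addition (23 nL in DMSO), 37 C for 40 h, fluorescence measured at successive time points.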

[3] = A CellTox Green Cytotoxicity Assay to monitor cytotoxicity in HepG2 cells - 0 hour (AID 1224882); conditions: CellTox Green fluorescence; series mostly up to 76.8 µM; further: nearly all actives have a fitted effect of over 35% in size
Outline: (§3)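 Read-out is fluorescence of a cyanine dye excluded from live cells that stains DNA of dead HepG2 cells, with signal proportional to cytotoxicity. Plates were read at 0, 8, 16, 24, 32 and 40 h after compound addition.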

[4] = A CellTox Green Cytotoxicity Assay to monitor cytotoxicity in HepG2 cells - 32 hour (AID 1224883); conditions: CellTox Green fluorescence; series mostly up to 76.8 µM; further: nearly all actives have a fitted effect of over 50% in size
Outline: as §3

[5] = A CellTox Green Cytotoxicity Assay to monitor cytotoxicity in HEK293 cells - 8 hour (AID 1224884); conditions: CellTox Green fluorescence; series mostly up to 76.8 µM; further: nearly all actives have a fitted effect of over 35% in size
Outline: as §2

[6] = qHTS RealTime-Glo MT Cell Viability Assay in HepG2 cells - 16 hour (AID 1224885); conditions: RealTime-Glo luminescence; series mostly up to 76.8 µM; further: nearly all actives have a fitted effect of over 50% in size
Outline: (§4)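 qHTS, HepG2, 600 cells/well, RealTime-Glo (NanoLuc + prosubstrate) added with cells; 5 h preincubation; DMSO compound addition; 37 C; luminescence at 0/8/16/24/32/40 h.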

[7] = qHTS RealTime-Glo MT Cell Viability Assay in HEK293 cells - 24 hour (AID 1224886); conditions: RealTime-Glo luminescence; series mostly up to 76.8 µM; further: top concentration of the series differs between compounds; nearly all actives have a fitted effect of over 50% in size
Outline: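 Assay medium contained NanoLuc luciferase plus cell-permeant prosubstrate, added with HEK293 cells at 600 cells/well. After 5 h at 37 C/5% CO2 compounds were added; plates stayed at 37 C for 40 h with serial luminescence reads.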

[8] = qHTS RealTime-Glo MT Cell Viability Assay in HEK293 cells - 8 hour (AID 1224887); conditions: RealTime-Glo luminescence; series mostly up to 76.8 µM; further: top concentration of the series differs between compounds; nearly all actives have a fitted effect of over 50% in size
Outline: as §1

[9] = A CellTox Green Cytotoxicity Assay to monitor cytotoxicity in HEK293 cells - 16 hour (AID 1224888); conditions: CellTox Green fluorescence; series mostly up to 76.8 µM; further: nearly all actives have a fitted effect of over 35% in size
Outline: as §2

[10] = qHTS assay to identify small molecule antagonists of the estrogen receptor alpha (ER-alpha) signaling pathway using the BG1 cell line in the presence of 0.1 nM 17-beta-estradiol - cell viability counter screen (AID 1259241); conditions: VM7Luc4E2 (BG1) viability, CellTiter-Fluor protease, 22 h, 0.1 nM estradiol agonist added; series mostly up to 92.4 µM; further: nearly all actives have a fitted effect of over 40% in size
Outline: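 CellTiter-Fluor read (30 min, 37C) on ER-alpha/ERE-luc VM7Luc4E2 cells; 22 hr compound treatment; agonist 0.1 nM E2 final; same-well multiplex.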

[11] = qHTS assay to identify small molecule antagonists of the androgen receptor (AR) signaling pathway using the MDA cell line in the presence of 0.5 nM R1881 - cell viability counter screen (AID 1259242); conditions: MDA-kb2 viability, CellTiter-Fluor protease fluorescence, 16 h; series mostly up to 92.4 µM; further: nearly all actives have a fitted effect of over 45% in size
Outline: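 Counter screen for cytotoxicity run in the same wells as the AR antagonist reporter screen: MDA-kb2 cells were treated 16 hr with test compounds and 0.5 nM R1881, then live-cell protease activity was measured by fluorescence.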

[12] = target: Estrogen receptor (Homo sapiens) (UniProt P03372); assay: qHTS assay to identify small molecule antagonists of the estrogen receptor alpha (ER-alpha) signaling pathway using the BG1 cell line in the presence of 0.1 nM 17-beta-estradiol (AID 1259244); conditions: VM7Luc4E2 (BG1) ERE-luciferase, antagonist mode, 0.1 nM E2, 22 h; series mostly up to 92.4 µM; further: nearly all actives have a fitted effect of over 50% in size
Sequence of Estrogen receptor (Homo sapiens) (P03372 whole entry, looked up): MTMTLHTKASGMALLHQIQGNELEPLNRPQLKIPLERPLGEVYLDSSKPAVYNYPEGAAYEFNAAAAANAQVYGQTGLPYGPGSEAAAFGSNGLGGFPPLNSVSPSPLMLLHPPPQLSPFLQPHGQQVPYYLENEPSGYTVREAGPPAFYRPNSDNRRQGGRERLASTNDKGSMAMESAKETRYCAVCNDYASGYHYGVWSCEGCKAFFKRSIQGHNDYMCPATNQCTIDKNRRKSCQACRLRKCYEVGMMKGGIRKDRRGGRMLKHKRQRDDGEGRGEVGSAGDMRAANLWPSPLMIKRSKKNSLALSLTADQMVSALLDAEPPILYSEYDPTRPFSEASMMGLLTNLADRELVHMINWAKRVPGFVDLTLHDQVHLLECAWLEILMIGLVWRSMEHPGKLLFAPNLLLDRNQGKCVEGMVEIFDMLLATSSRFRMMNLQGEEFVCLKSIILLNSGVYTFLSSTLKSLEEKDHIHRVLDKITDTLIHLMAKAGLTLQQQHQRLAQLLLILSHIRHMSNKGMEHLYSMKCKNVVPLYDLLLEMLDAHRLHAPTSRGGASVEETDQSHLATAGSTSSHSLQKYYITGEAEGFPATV
Outline: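 Cells: VM7Luc4E2, endogenous ER-alpha, 4x ERE-luc stable. Pre-culture 5 d, phenol red-free, charcoal-stripped FBS. Plated 24 h, compound + E2 0.1 nM final, 22 h 37C/5% CO2. Readout ONE-Glo luminescence.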

[13] = qHTS assay to identify small molecule HDAC inhibitors (AID 1259364); conditions: HCT-116 HDAC-Glo I/II luminescence, 2 h; series mostly up to 92.4 µM; further: nearly all actives have a fitted effect of over 45% in size; further: potency means the concentration at half of the fitted maximal effect
Outline: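 Luminescence from a cell-permeant luminogenic class I/II HDAC substrate reports endogenous deacetylase activity in intact HCT-116 cells treated with compounds for 2 h.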

[14] = qHTS assay to identify small molecule HDAC inhibitors - cell viability counter screen (AID 1259365); conditions: HCT-116 viability, CellTiter-Glo ATP luminescence, 2 h; series mostly up to 92.4 µM; further: nearly all actives have a fitted effect of over 50% in size
Outline: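 To flag cytotoxic hits, 1,500 wild-type HCT-116 cells per well, plated the day before, receive test compounds for 2hr at 37 C before CellTiter-Glo reagent and a luminescence read.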

[15] = qHTS assay to identify small molecule antagonists of the sonic hedgehog signaling (Shh) pathway - cell viability counter screen (AID 1259367); conditions: NIH/3T3 Gli1-Luc viability, CellTiter-Fluor, 24 h; series mostly up to 92.4 µM; further: nearly all actives have a fitted effect of over 55% in size; further: potency means the concentration at half of the fitted maximal effect
Outline: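 Seed 3T3 Gli1-Luc cells at 2,000 per well; incubate 4 hr; add compound in DMSO, then conditioned medium; incubate at 37C with 5% CO2; add CellTiter-Fluor after 23 hr; read fluorescence 1 hr later.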

[16] = qHTS RealTime-Glo MT Cell Viability Assay in HepG2 cells - 0 hour (AID 1224889); conditions: RealTime-Glo luminescence; series mostly up to 76.8 µM; further: nearly all actives have a fitted effect of over 50% in size
Outline: as §4

[17] = A CellTox Green Cytotoxicity Assay to monitor cytotoxicity in HepG2 cells - 8 hour (AID 1224890); conditions: CellTox Green fluorescence; series mostly up to 76.8 µM; further: nearly all actives have a fitted effect of over 45% in size
Outline: as §3

[18] = qHTS assay to identify small molecule phospholipidosis (PLD) inducers (AID 1259344; active means well fitted curve in the direction sought with a large enough effect; an effect the other way counts as inactive or inconclusive); conditions: HepG2 phospholipidosis, LipidTOX Red imaging, 24 h; series mostly up to 38.3 µM
Outline: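 Quantitative HTS in HepG2: compound plus LipidTOX Red dye for 24 h, paraformaldehyde fixation with Hoechst 33342, widefield high-content imaging; amiodarone as positive and DMSO as negative control.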

[19] = qHTS assay to identify small molecule agonists of the sonic hedgehog signaling (Shh) pathway - cell viability counter screen (AID 1259366); conditions: NIH/3T3 Gli1-Luc viability, CellTiter-Fluor, 24 h; series mostly up to 92.4 µM; further: nearly all actives have a fitted effect of over 50% in size
Outline: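 Fluorescence from CellTiter-Fluor reports live cells in this counter screen. NIH/3T3-derived Gli1-Luc reporter cells receive test compounds for 24hr at 37C; reagent goes in at 23hr.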

[20] = target: Androgen receptor (Homo sapiens) (UniProt P10275); assay: qHTS assay to identify small molecule antagonists of the androgen receptor (AR) signaling pathway using the MDA cell line in the presence of 0.5 nM R1881 (AID 1259243); conditions: MDA-kb2 MMTV-luciferase, R1881 0.5 nM, 16 h; series mostly up to 92.4 µM; further: nearly all actives have a fitted effect of over 50% in size
Sequence of Androgen receptor (Homo sapiens) (P10275 whole entry, looked up): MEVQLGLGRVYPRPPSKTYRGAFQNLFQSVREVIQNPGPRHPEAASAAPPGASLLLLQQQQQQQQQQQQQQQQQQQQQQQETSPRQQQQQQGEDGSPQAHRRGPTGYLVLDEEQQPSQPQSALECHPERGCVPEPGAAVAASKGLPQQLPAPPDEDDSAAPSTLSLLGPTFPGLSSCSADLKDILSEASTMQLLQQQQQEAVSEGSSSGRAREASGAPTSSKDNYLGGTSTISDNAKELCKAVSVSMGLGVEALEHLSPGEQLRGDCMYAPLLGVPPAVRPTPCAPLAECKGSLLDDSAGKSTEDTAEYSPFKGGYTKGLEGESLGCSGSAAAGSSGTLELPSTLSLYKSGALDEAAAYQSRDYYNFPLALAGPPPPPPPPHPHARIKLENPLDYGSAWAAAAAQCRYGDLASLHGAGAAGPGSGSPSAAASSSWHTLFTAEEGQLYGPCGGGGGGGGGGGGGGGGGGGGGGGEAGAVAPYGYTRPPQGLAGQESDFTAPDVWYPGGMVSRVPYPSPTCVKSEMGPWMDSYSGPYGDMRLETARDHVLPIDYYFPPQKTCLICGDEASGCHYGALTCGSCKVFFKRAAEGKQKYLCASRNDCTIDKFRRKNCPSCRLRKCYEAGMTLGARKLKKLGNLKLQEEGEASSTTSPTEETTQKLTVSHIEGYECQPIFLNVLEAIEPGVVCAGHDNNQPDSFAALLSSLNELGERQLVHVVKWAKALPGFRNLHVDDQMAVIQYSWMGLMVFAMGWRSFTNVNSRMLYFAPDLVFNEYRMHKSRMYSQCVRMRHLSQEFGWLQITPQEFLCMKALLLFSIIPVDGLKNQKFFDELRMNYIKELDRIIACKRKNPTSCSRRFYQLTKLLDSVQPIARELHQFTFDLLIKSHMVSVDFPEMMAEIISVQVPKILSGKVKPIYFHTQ
Outline: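 Luciferase luminescence is the read-out: compounds are tested for suppressing 0.5 nM R1881-driven MMTV reporter activity in MDA-kb2 cells after 16 hr at 37C.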

Row | Compound | outcome [1] | Potency [2] | outcome [3] | Potency [4] | outcome [5] | Potency [6] | Potency [7] | Potency [8] | Potency [9] | Potency [10] | Potency [11] | Potency [12] | Potency [13] | outcome [14] | Potency [15] | Potency [16] | outcome [17] | outcome [18] | Potency [19] | Potency [20]
1 | CC1(C)CC(N)CC(C)(CN)C1 (stereo not drawn) | inactive | inactive | inactive | inactive | inactive | inactive | inactive | inactive | inactive | inactive | inactive | inactive | inactive | inactive | inactive |  |  |  |  | 
2 | c1ccc(Oc2ccccc2)cc1 | inactive | inactive | inactive | inactive | inactive | inactive |  | inactive | inactive | inactive | inactive |  | inactive | inactive | inactive | inactive | inactive |  |  | 
3 | CCCCCCCCCCCCCCCC(=O)OC(C)C | inactive | inactive | inactive | inactive | inactive | inactive | inactive | inactive | inactive | inactive | inactive |  | inactive | inactive | inactive |  |  | inactive |  | 
4 | CCCCCCCCCCCCCCCCO | inactive | inactive | inactive | inactive | inactive | inactive |  | inactive | inactive | inactive | inactive | inactive | inactive | inactive | inactive |  |  | inactive |  | 
5 | CCc1ccccc1CC | inactive | inactive | inactive | inactive | inactive | inactive |  | inactive | inactive | inactive | inactive | inactive | inactive | inactive | inactive | inactive | inactive |  | inactive | 
6 | COc1ccc(OC)cc1 | inactive | inactive | inactive | inactive | inactive | inactive |  | inactive | inactive | inactive | inactive | inactive | inactive | inactive | inactive | inactive | inactive |  | inactive | 
7 | CC(C)(C)c1cc(Cc2cc(C(C)(C)C)c(O)c(C(C)(C)C)c2)cc(C(C)(C)C)c1O | inactive | inactive | inactive | inactive | inactive | inactive |  | inactive | inactive | inactive | inactive | inactive | inactive | inactive | inactive | inactive | inactive |  | inactive | 
8 | NC(=S)NNC(N)=S | inactive | inactive | inactive | inactive | inactive | inactive |  | inactive | inactive | inactive | inactive |  | inactive | inactive | inactive | inactive | inactive |  | inactive | 
9 | CC(C)CCCCCCCOC(=O)CCCCC(=O)OCCCCCCCC(C)C | inactive | inactive | inactive | inactive | inactive | inactive |  | inactive | inactive | inactive | inactive |  | inactive | inactive | inactive | inactive | inactive |  |  | 
10 | CC(C)(C#N)c1cc(Cn2cncn2)cc(C(C)(C)C#N)c1 | inactive | inactive | inactive | inactive | inactive | inactive |  | inactive | inactive | inactive | inactive |  | inactive | inactive | inactive | inactive | inactive | inactive | inactive | 
11 | COc1ccc(CCC(C)=O)cc1 | inactive | inactive | inactive | inactive | inactive | inactive |  | inactive | inactive | inactive | inactive |  | inactive | inactive | inactive |  |  |  | inactive | 
12 | CCOCCOCCOCCO | inactive | inactive | inactive | inactive | inactive | inactive |  | inactive | inactive | inactive | inactive |  | inactive | inactive | inactive | inactive | inactive |  | inactive | 
13 | Cc1ccc([N+](=O)[O-])cc1S(=O)(=O)O |  | inactive | inactive | inactive | inactive | inactive | inactive | inactive | inactive | inactive | inactive | inactive | inactive | inactive | inactive | inactive | inactive |  | inactive | inactive
14 | O=C(O)c1cc2ccccc2cc1O |  | inactive | inactive | inactive | inactive | inactive | inactive | inactive | inactive | inactive | inactive | inactive | 27.1 µM (active) and 24.3 µM (active) | inactive | inactive | inactive | inactive |  | inactive | inactive
15 | C=CC[N+](C)(C)CC=C | inactive | inactive | inactive | inactive | inactive | inactive |  | inactive | inactive | inactive | inactive |  | inactive | inactive | inactive | inactive |  |  | inactive | 
16 | CC(CCl)OP(=O)(OC(C)CCl)OC(C)CCl (stereo not drawn) | inactive | inactive | inactive | inactive | inactive | inactive |  | inactive | inactive | inactive | inactive | inactive | inactive | inactive | inactive | inactive | inactive |  |  | 
17 | CNC(=O)Oc1ccc2c(c1)[C@]1(C)CCN(C)[C@@H]1N2C | inactive | inactive | inactive | inactive | inactive | inactive |  | inactive | inactive | inactive | inactive | inactive | inactive | inactive | inactive | inactive | inactive | inactive |  | 
18 | Cc1ccc(S(=O)(=O)N=C=O)cc1 | inactive | inactive | inactive | inactive | inactive | inactive |  | inactive | inactive | inactive | inactive | inactive | inactive | inactive | 23.9 µM (active) and inactive | inactive |  |  |  | 
